Calls of active or inactive are those of the source.
Assays:
[1] = system: PRMT1 (protein arginine N-methyltransferase 1); assay: small molecules binding arginine methyltransferase PRMT1 – biochemical, small-molecule microarray, 635 nm fluorescence, primary screen (AID 1088); settings: higher = more signal;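 note: binding of Prmt1 protein to compounds spotted on small-molecule microarray slides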
[2] = growth effects on S. cerevisiae YJM789 – YJM789 clinical isolate, OD600, 24 h, basal, primary screen (AID 1089); settings: higher = more signal, called active from +8 up or from −8 down;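 note: growth of clinical yeast isolate S. cerevisiae YJM 789 seeded 1000 cells per well; test concentration not given here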
[3] = S. pombe growth modifiers, basal conditions – strain 972, OD600, 24 h, no modulator, primary screen (AID 1090);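 note: basal condition with compound alone and no growth modifier present; test concentration not given here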; settings: S. pombe 972 growth, higher = more signal, called active from +8 up or from −8 down
[4] = budding yeast growth modifiers under rapamycin – strain BY4716, OD600, 96 h, primary screen (AID 1091); note: test concentration not given here; settings: S. cerevisiae BY4716 + rapamycin, higher = more signal, called active from +8 up or from −8 down
[5] = molecular target: Torsin-1A-interacting protein 2 (Homo sapiens) (UniProt Q8NFQ8); assay: small molecules binding lysate-expressed LULL1 – cell lysate, human LULL1 lysate, 635/667 nm fluorescence, primary screen (AID 1092); settings: small-molecule microarray, hLULL1 lysate binding, 635 nm fluorescence; higher = more signal;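 note: probe is lysate of COS7 cells overexpressing human LULL1; score merges per-feature 667 nm fluorescence with signal-to-noise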
Torsin-1A-interacting protein 2 (Homo sapiens), sequence (Q8NFQ8 whole entry, looked up): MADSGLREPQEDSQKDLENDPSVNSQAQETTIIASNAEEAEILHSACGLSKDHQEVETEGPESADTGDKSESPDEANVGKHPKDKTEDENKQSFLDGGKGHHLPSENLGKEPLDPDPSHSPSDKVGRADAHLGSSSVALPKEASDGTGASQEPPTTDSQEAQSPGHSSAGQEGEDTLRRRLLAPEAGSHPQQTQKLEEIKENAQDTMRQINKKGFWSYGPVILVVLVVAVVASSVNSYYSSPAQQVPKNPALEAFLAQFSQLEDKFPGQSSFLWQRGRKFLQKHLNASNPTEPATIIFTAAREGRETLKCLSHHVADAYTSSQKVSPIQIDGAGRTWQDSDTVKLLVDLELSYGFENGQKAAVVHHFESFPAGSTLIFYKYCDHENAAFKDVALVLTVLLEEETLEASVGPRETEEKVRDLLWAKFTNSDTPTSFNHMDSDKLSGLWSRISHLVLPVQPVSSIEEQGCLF

[6] = optical density change of DRC41 E. coli – strain DRC41, OD650, 24 h, E. coli filamentation project, primary screen (AID 1093);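 note: MC1000 strain lacking acrAB efflux and sulA so SOS filamentation is blocked; test concentration not given here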; settings: E. coli DRC41 growth, higher = more signal, called active from +8 up or from −8 down
[7] = probe aLefty2 binding to arrayed compounds – biochemical, biotinylated probe, 635/667 nm fluorescence, primary screen (AID 1094); settings: small-molecule microarray, higher = more signal;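 note: score merges spot fluorescence near 667 nm with spot signal-to-noise ratio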
[8] = system: Noggin (protein binding on small-molecule microarray); assay: small molecules binding Noggin protein – biochemical, 635/667 nm fluorescence, primary screen (AID 1095); settings: 635 nm fluorescence, higher = more signal;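 note: score merges 667 nm feature fluorescence with signal to noise over triplicate slides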
[9] = molecular target: Neurogenic locus notch homolog protein 3 (Homo sapiens) (UniProt Q9UM47); assay: small molecules binding NOTCH3 protein – biochemical, 635/667 nm fluorescence, primary screen (AID 1096); settings: small-molecule microarray, 635 nm fluorescence, higher = more signal
Neurogenic locus notch homolog protein 3 (Homo sapiens), sequence (Q9UM47 whole entry, looked up): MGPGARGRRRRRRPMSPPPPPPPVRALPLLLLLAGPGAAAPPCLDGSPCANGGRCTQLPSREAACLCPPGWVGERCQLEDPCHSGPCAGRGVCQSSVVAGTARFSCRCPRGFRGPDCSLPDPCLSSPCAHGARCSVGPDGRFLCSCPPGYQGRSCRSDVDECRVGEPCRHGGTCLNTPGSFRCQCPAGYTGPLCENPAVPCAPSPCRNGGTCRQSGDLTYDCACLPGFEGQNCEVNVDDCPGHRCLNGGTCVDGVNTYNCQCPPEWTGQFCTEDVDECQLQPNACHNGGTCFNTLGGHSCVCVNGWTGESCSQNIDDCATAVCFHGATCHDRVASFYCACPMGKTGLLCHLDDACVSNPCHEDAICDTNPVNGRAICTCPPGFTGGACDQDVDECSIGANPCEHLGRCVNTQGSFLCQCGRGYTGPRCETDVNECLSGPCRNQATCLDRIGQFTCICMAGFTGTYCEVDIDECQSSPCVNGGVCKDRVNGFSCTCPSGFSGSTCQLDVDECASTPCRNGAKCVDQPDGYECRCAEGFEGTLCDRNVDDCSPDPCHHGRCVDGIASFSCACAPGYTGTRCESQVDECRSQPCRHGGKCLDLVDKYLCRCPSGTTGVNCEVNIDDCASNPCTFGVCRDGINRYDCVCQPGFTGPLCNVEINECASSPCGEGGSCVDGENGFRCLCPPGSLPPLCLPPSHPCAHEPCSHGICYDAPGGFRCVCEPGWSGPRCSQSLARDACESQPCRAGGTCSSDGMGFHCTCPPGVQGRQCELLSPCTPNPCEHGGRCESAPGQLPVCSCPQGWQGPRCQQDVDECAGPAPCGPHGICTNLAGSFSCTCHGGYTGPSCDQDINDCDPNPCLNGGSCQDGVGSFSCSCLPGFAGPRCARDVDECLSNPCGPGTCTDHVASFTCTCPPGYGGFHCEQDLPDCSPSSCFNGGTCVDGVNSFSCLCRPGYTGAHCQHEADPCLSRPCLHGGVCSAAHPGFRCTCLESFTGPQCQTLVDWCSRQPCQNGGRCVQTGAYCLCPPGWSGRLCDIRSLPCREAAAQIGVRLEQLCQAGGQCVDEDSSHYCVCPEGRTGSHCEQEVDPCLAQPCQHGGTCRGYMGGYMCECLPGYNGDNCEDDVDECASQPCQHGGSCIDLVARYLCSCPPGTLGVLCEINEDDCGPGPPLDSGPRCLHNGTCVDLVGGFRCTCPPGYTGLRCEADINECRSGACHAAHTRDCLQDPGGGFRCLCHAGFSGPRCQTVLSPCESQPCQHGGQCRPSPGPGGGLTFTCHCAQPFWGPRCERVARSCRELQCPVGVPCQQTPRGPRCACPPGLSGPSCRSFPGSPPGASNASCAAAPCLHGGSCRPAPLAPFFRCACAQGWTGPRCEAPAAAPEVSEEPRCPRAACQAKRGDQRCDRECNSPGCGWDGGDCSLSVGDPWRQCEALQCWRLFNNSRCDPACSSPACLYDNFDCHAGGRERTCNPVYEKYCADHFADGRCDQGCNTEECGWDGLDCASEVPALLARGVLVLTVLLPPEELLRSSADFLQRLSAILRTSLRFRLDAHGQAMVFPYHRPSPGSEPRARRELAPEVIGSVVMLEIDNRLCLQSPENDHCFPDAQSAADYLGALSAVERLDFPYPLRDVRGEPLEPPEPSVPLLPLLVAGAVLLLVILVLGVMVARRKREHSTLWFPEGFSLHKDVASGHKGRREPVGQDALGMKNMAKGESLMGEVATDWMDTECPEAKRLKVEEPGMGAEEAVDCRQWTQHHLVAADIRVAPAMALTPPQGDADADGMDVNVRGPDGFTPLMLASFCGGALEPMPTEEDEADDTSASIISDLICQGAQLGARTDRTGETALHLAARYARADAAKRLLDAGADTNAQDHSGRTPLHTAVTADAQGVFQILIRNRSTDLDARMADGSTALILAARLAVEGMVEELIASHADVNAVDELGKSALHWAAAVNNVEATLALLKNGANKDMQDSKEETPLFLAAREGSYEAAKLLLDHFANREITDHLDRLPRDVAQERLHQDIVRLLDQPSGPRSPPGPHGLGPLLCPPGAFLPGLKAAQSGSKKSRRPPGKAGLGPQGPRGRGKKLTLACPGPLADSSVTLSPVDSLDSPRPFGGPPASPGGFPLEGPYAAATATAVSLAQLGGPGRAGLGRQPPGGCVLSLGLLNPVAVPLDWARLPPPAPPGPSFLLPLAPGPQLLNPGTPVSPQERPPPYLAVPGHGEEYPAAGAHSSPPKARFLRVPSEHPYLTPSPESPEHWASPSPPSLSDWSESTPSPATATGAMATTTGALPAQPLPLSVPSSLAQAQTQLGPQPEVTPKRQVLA

[10] = probe aEGFR binding to arrayed compounds – biochemical, biotinylated probe, 635/667 nm fluorescence, primary screen (AID 1097); settings: small-molecule microarray, higher = more signal;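 note: probe is a biotinylated anti-EGFR antibody binding compounds printed on slides; score combines fluorescence near 667 nm and signal to noise of each spot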

SMILES	composite z-score [1]	z-score [2]	z-score [3]	z-score [4]	composite z-score [5]	z-score [6]	composite z-score [7]	composite z-score [8]	composite z-score [9]	composite z-score [10]
NC(=O)[C@H]1[C@@H]2C(=O)O[C@@H](c3ccccc3)[C@@H](c3ccccc3)N2[C@@H](c2ccc(OCCO)cc2)[C@]12C(=O)Nc1ccc(C#CCCO)cc12	1.41	1.62 (inactive)	0.547 (inactive)	3.63 (inactive)	1.7	-0.595 (inactive)	-0.0636	0.425	0.164	0.0932
CC1CC/C=C\[C@H]2OC34C=CCN(C(C)C)C(=O)[C@H]3N(CCO)C(=O)[C@@H]4C2C(=O)O1 (stereo not given in full)	-0.138	0.114 (inactive)	-0.486 (inactive)	0.323 (inactive)	-0.021	1.48 (inactive)	-0.159	-1.87	-0.355	-0.281
CCCC#C[Si](O[C@H](CC)c1cn([C@H](C)c2ccccc2)nn1)(C(C)C)C(C)C	0.817	-0.764 (inactive)	-10.2 (active)	-3.25 (inactive)	1.05	2.37 (inactive)	0.0539	0.316	0.579	0.359
[N-]=[N+]=NCc1ccccc1C[C@@]1(C(N)=O)N=C(c2ccc(OCCCO)cc2)O[C@@H]1c1ccccc1	1.56	-0.144 (inactive)	0.0313 (inactive)	13.3 (active)	3.59	-0.412 (inactive)	0.149	-0.734	-0.15	-0.108
COC(=O)[C@@H]1N=C(c2ccc(OCCCO)cc2)O[C@@H]1c1ccccc1	-1.01	-1.16 (inactive)	-2.33 (inactive)	-2.55 (inactive)	1.58	1.11 (inactive)	-0.149	-0.993	-1	-0.0485
COc1cc2c(cc1O)C(C1CC1)N(C)CC2 (stereo not given)	0.153	0.814 (inactive)	0.74 (inactive)	-0.531 (inactive)	0.0629	-0.965 (inactive)	0.0112	0.0427	-0.944	-0.171
OCCCC1=CC(c2ccc(CN3CCCC3)cc2)N(Cc2cc3c(cc2Br)OCO3)CC1 (stereo not given)	0.233	-2.55 (inactive)	-1.35 (inactive)	-0.705 (inactive)	-0.692	0.497 (inactive)	0.112	0.386	-0.102	0.0617
CC(C)C[C@@H]1NC(=O)[C@@H]2C[C@H](C(=O)NCCCCCCN)[C@H](c3cccc(OCCO)c3)N2C1=O	1.53	-0.148 (inactive)	-0.114 (inactive)	-0.502 (inactive)	2.98	1.03 (inactive)	0.235	0.993	1.12	0.0499
COc1ccc([Si](C)(C)[C@H]2[C@H](CC(=O)N(CCO)Cc3ccccc3)O[C@@]3(C(=O)N(C)c4c(Br)cc(C)cc43)[C@@H]2C)cc1	1.46	-1.62 (inactive)	-1.59 (inactive)	1.93 (inactive)	1.25	0.114 (inactive)	0.0256	1.79	0.758	-0.126
COC(=O)[C@@]1(Cc2ccccc2)[C@H]2c3cc(C(=O)N(C)C)n(Cc4ccc(C)o4)c3C[C@H]2CN1C(=O)c1ccccc1	0.163	1.07 (inactive)	0.65 (inactive)	0.982 (inactive)	2.93	-1.64 (inactive)	0.746	-0.471	1.13	0.667
COc1ccc(CCNC(=O)[C@@]2(Sc3ccc(C)cc3)CC(=O)N(Cc3ccccc3C(F)(F)F)[C@@H]2c2ccc(CO)cc2I)cc1	1	-1.65 (inactive)	-4.64 (inactive)	1.22 (inactive)	1.97	0.404 (inactive)	-0.0668	-1.46	-1.03	-0.264
COc1cc(OC)c(C(O)C2C=CC3C(=O)N(Cc4ccccc4)C(=O)C3N2n2cnnc2)cc1Br (stereo not given)	1.11	-1.92 (inactive)	-1.73 (inactive)	0.027 (inactive)	2.89	-1.21 (inactive)	0.0208	0.404	1.07	-0.0343
C=CCOC(=O)[C@@]1(Cc2ccccc2)C[C@H]2CO[C@H](c3ccc(OC)cc3)N2C1=O	0.262	-2.65 (inactive)	-3.58 (inactive)	0.0326 (inactive)	0.317	0.1 (inactive)	-0.126	0.224	0.408	-0.15
CCCCC(CC)C(O)C1C=CC2C(=O)N(C)C(=O)C2N1Nc1ccccc1 (stereo not given)	1.36	0.307 (inactive)	-0.592 (inactive)	0.695 (inactive)	2.87	-0.931 (inactive)	-0.121	0.123	1.03	-0.154
[N-]=[N+]=Nc1ccccc1C[C@]1(C(=O)N2CCOCC2)COC(c2ccc(OCCCO)cc2)=N1	1.56	-2.05 (inactive)	-5.79 (inactive)	-2.08 (inactive)	3.51	1.91 (inactive)	0.0446	0.182	1.06	0.0308
CC#CCO[Si](C#Cc1ccccc1)(C(C)C)C(C)C	-0.877	-1.72 (inactive)	-19.5 (active)	-1.86 (inactive)	-0.669	-0.304 (inactive)	-0.135	0.709	0.231	-0.203
C[N+](C)(C)CCCCCCNC(=O)[C@@H]1C[C@@H]2C(=O)N3CCC[C@H]3C(=O)N2[C@@H]1c1ccc(O)cc1	1.43	-0.913 (inactive)	0.214 (inactive)	-0.696 (inactive)	2.9	0.2 (inactive)	-0.0216	1.4	1.03	0.0401
CCCC[C@@H](O)C1=C(COC)C[C@H]2C(=O)N(Cc3ccccc3)C(=O)[C@H]2[C@H]1CO	0.831	0.332 (inactive)	-0.677 (inactive)	0.719 (inactive)	0.113	0.649 (inactive)	-0.241	1.18	0.788	-0.113
Cc1ccc(C(C)CC(O)C2C=CC3C(=O)N(c4ccccc4)C(=O)C3N2Nc2ccccc2)o1 (stereo not given)	1.53	0.568 (inactive)	-0.132 (inactive)	0.144 (inactive)	3.09	-0.866 (inactive)	0.326	-0.0381	1.04	0.216
[N-]=[N+]=Nc1ccccc1C[C@]1(C(=O)NCCN2CCOCC2)COC(c2ccc(OCCCO)cc2)=N1	1.29	-0.877 (inactive)	-2.27 (inactive)	-1.46 (inactive)	3.03	2.56 (inactive)	0.194	0.0424	0.0221	0.0433
COCCOC(=O)N1C(=O)[C@@]2(c3cc(C#CC4=CCCCC4)ccc31)[C@H](c1ccccc1OCCO)N1[C@H](c3ccccc3)[C@H](c3ccccc3)OC(=O)[C@H]1[C@@H]2C(=O)NC[C@H](O)c1ccccc1	1.54	1.01 (inactive)	0.785 (inactive)	3.28 (inactive)	2.54	-0.314 (inactive)	-0.0671	1.45	1.07	-0.0476
